Active and inactive are the calls of the source.
Columns and labels:
[1] = binders of probe aFSTL3 on microarray, primary screen, stem cell growth factor project, biochemical, small-molecule microarray, fluorescence 635/667 (AID 1064); details: higher = more signal;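 also: measures binding of the biotinylated anti-FSTL3 antibody to printed compounds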
[2] = binders from COS7 lysate, DM2A8 probe, primary screen, torsin A project, cell lysate, small-molecule microarray, fluorescence 635/667 (AID 1065); details: higher = more signal, COS7 lysate expressing mutant human TOR1A
[3] = binders of probe aFGF2 on microarray, primary screen, stem cell growth factor project, biochemical, small-molecule microarray, fluorescence 635/667 (AID 1067); details: higher = more signal;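 also: measures binding of biotinylated aFGF2 protein to printed compounds on slides; z-score merges feature fluorescence and signal-to-noise across triplicate slides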
[4] = binders of probe aFGF10 on microarray, primary screen, stem cell growth factor project, biochemical, small-molecule microarray, fluorescence 635/667 (AID 1071); details: higher = more signal;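 also: score merges 667 nm spot intensity and signal to noise from triplicate slides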
[5] = target: Neurogenic locus notch homolog protein 2 (Homo sapiens) (UniProt Q04721); assay: Notch2 binders on small-molecule microarrays, primary screen, biochemical, small-molecule microarray, 635 nm fluorescence, stem cell growth factors (AID 1073); details: Notch2 binding, higher = more signal
[6] = target: Pro-neuregulin-1, membrane-bound isoform (Homo sapiens) (UniProt Q02297); assay: NRG1 binders on small-molecule microarrays, primary screen, psychiatric disease protein project, biochemical, small-molecule microarray, fluorescence 635/667 (AID 1075); details: NRG1 binding, 635 nm fluorescence, higher = more signal;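 also: score combines 667 nm spot fluorescence with signal to noise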
[7] = system: Neuregulin-1 EGF-like domain; assay: binders of neuregulin-1 EGF-like domain, primary screen, biochemical, small-molecule microarray, 635 nm fluorescence (AID 1081); details: small-molecule microarray binding, higher = more signal;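 also: binding of the protein to compounds printed on small-molecule microarray slides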
[8] = FRG1 promoter luciferase signal modulators, primary screen, FRG1 inhibition for FSHD, cell-based, C2C12 myotubes, firefly/Renilla luciferase, luminescence (AID 1084); details: higher = more signal, called active from +8 up or from −8 down
[9] = binders of probe aFST on microarray, primary screen, stem cell growth factor project, biochemical, small-molecule microarray, fluorescence 635/667 (AID 1086); details: higher = more signal;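 also: score merges 667 nm fluorescence with signal-to-noise of each printed compound spot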
[10] = binders of probe aHhip on microarray, primary screen, stem cell growth factor project, biochemical, small-molecule microarray, fluorescence 635/667 (AID 1087); details: higher = more signal;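 also: score merges spot fluorescence at 667nm with spot signal to noise ratio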
[11] = system: PRMT1 (protein arginine N-methyltransferase 1); assay: PRMT1 binders on small-molecule microarrays, primary screen, biochemical, small-molecule microarray, 635 nm fluorescence (AID 1088); details: small-molecule microarray binding, higher = more signal;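 also: binding of Prmt1 protein to compounds spotted on small-molecule microarray slides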
[12] = yeast growth modulation, basal conditions, primary screen, YJM789 clinical isolate, OD600, 24 h (AID 1089);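 also: growth of clinical yeast isolate S. cerevisiae YJM 789 seeded 1000 cells per well; test concentration not given here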; details: S. cerevisiae YJM789 growth, higher = more signal, called active from +8 up or from −8 down
[13] = fission yeast growth modulation, primary screen, strain 972, OD600, 24 h, no modulator (AID 1090);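 also: basal condition with compound alone and no growth modifier present; test concentration not given here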; details: S. pombe 972 growth, higher = more signal, called active from +8 up or from −8 down
[14] = S. cerevisiae growth modulation with rapamycin, primary screen, strain BY4716, OD600, 96 h (AID 1091); details: higher = more signal, called active from +8 up or from −8 down; also: test concentration not given here
[15] = target: Torsin-1A-interacting protein 2 (Homo sapiens) (UniProt Q8NFQ8); assay: LULL1 binders on small-molecule microarray, primary screen, cell lysate, human LULL1 lysate, 635/667 nm fluorescence (AID 1092); details: hLULL1 lysate binding, 635 nm fluorescence, higher = more signal;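 also: probe is lysate of COS7 cells overexpressing human LULL1; score merges per-feature 667 nm fluorescence with signal-to-noise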
[16] = E. coli growth modulation, two-sided OD650, primary screen, E. coli filamentation project, strain DRC41, 24 h (AID 1093); details: OD650, 24 h, higher = more signal, called active from +8 up or from −8 down;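 also: MC1000 strain lacking acrAB efflux and sulA so SOS filamentation is blocked; test concentration not given here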
[17] = small-molecule microarray binders of probe aLefty2, primary screen, biochemical, biotinylated probe, 635/667 nm fluorescence (AID 1094); details: higher = more signal;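 also: score merges spot fluorescence near 667 nm with spot signal-to-noise ratio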
[18] = system: Noggin (protein binding on small-molecule microarray); assay: Noggin binders on small-molecule microarray, primary screen, biochemical, 635/667 nm fluorescence (AID 1095); details: 635 nm fluorescence, higher = more signal;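 also: score merges 667 nm feature fluorescence with signal to noise over triplicate slides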
[19] = target: Neurogenic locus notch homolog protein 3 (Homo sapiens) (UniProt Q9UM47); assay: NOTCH3 binders on small-molecule microarray, primary screen, biochemical, 635/667 nm fluorescence (AID 1096); details: NOTCH3 binding, 635 nm fluorescence, higher = more signal
[20] = small-molecule microarray binders of probe aEGFR, primary screen, biochemical, biotinylated probe, 635/667 nm fluorescence (AID 1097); details: higher = more signal;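 also: probe is a biotinylated anti-EGFR antibody binding compounds printed on slides; score combines fluorescence near 667 nm and signal to noise of each spot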

Chain of Neurogenic locus notch homolog protein 2 (Homo sapiens) (Q04721 whole entry, looked up, canonical isoform): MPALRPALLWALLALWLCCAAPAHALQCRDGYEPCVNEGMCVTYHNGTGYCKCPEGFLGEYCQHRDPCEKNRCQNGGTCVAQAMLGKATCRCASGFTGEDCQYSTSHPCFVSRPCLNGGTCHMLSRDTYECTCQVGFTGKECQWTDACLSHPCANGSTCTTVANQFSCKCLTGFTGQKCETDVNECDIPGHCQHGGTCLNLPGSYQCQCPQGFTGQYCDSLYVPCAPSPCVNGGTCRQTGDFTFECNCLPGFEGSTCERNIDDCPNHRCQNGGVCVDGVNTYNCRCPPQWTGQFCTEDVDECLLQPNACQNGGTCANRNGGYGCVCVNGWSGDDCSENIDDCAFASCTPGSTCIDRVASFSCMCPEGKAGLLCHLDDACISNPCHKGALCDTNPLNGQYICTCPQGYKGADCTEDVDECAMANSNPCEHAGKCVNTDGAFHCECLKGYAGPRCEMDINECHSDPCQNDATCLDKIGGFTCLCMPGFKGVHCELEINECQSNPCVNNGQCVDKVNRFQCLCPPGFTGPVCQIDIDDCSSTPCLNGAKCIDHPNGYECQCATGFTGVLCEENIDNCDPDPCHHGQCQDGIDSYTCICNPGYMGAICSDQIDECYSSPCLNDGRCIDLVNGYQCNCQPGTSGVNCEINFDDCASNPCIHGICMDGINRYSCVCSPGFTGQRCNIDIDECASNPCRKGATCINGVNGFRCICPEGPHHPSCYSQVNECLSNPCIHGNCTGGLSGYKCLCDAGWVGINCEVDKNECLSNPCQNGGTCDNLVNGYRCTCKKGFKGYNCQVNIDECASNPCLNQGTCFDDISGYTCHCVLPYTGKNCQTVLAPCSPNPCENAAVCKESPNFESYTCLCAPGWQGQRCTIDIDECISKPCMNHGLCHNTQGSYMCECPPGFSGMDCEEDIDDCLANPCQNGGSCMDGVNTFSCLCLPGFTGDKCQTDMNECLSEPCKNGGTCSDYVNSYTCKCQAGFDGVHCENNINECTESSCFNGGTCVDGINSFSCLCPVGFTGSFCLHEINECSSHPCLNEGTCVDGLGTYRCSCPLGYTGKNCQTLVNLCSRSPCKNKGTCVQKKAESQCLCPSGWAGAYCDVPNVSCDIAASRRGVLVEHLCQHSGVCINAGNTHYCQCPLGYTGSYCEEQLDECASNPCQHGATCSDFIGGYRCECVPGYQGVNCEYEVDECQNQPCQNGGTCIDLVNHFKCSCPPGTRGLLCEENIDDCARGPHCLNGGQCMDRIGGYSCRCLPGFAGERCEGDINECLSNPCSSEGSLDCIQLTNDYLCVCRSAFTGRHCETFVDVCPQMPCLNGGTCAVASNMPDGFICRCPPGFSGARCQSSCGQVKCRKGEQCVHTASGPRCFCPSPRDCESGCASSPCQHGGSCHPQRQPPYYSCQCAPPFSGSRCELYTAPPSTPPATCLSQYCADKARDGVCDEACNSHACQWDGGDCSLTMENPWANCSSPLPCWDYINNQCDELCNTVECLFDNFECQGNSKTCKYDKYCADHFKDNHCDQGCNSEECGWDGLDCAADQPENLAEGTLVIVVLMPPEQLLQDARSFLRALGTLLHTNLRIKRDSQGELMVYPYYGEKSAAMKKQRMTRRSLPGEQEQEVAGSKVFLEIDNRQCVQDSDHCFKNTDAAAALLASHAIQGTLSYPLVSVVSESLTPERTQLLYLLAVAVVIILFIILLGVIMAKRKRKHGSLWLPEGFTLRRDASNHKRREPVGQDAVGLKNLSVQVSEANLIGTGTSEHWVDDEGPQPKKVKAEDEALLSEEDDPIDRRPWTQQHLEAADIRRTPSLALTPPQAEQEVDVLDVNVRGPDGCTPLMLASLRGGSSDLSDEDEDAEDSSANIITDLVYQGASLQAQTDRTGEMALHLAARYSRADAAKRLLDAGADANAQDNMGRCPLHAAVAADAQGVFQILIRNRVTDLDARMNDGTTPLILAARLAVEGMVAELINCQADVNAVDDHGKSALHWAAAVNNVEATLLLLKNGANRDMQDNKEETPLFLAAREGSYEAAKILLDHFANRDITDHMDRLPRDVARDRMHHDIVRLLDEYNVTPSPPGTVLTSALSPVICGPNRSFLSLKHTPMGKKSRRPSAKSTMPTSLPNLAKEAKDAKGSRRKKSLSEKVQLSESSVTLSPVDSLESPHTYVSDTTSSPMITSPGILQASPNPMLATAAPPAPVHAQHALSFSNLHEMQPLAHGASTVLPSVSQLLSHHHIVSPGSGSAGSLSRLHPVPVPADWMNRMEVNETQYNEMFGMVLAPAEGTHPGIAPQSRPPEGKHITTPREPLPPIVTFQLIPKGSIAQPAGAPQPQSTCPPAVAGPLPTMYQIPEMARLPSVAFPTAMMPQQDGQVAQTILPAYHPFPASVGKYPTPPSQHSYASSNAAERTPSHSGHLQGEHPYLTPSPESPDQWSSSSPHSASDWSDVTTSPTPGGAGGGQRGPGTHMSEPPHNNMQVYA
Chain of Pro-neuregulin-1, membrane-bound isoform (Homo sapiens) (Q02297 whole entry, looked up, the tested form may be a part, canonical isoform): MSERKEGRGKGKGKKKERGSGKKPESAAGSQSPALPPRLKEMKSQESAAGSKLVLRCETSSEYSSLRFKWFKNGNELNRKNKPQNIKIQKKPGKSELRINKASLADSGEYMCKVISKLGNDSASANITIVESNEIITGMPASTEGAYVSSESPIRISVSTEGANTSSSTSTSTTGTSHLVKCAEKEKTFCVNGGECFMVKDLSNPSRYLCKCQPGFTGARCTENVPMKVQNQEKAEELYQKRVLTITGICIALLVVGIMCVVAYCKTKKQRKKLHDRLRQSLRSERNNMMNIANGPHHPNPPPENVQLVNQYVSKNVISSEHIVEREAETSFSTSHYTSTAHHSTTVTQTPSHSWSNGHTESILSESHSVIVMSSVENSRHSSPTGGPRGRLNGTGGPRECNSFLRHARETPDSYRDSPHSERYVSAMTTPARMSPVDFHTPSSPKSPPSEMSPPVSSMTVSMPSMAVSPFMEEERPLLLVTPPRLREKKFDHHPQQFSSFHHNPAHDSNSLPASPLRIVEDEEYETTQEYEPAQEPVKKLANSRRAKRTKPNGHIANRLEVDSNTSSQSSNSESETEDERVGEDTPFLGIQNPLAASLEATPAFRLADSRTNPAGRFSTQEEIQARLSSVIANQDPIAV
Chain of Torsin-1A-interacting protein 2 (Homo sapiens) (Q8NFQ8 whole entry, looked up): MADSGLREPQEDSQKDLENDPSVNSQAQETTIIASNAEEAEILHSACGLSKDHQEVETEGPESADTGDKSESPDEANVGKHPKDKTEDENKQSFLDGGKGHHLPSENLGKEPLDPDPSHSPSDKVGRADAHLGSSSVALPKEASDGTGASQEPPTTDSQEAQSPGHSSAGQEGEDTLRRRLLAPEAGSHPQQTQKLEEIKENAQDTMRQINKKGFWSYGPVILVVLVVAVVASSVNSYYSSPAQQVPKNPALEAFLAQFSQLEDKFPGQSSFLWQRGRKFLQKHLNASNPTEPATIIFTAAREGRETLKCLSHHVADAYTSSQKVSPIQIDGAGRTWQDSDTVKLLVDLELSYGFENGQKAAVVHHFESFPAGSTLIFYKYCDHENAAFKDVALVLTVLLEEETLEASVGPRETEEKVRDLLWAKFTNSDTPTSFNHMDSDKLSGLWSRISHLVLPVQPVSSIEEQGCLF

Row | SMILES | composite z-score [1] | composite z-score [2] | composite z-score [3] | composite z-score [4] | composite z-score [5] | composite z-score [6] | composite z-score [7] | z-score [8] | composite z-score [9] | composite z-score [10] | composite z-score [11] | z-score [12] | z-score [13] | z-score [14] | composite z-score [15] | z-score [16] | composite z-score [17] | composite z-score [18] | composite z-score [19] | composite z-score [20]
1 | CC(C)(C)N1C(=O)[C@H]2[C@H]3[C@H](O)[C@H](O)CC(=O)[C@H]3CC[C@H]2C1=O | -0.635 | 1.21 | -0.107 | 0.295 | 0.967 | 0.354 | 0.725 | -0.0954 (inactive) | 0.115 | -0.134 | 0.729 | 0.445 (inactive) | -0.109 (inactive) | 0.85 (inactive) | 0.46 | -0.29 (inactive) | -0.211 | 0.344 | 0.611 | -0.0333
2 | C#CCCCON=C1C[C@@H](O)[C@@H](O)[C@@H]2[C@@H]3C(=O)N(Cc4ccccc4)C(=O)[C@@H]3CC[C@@H]12 | -0.19 | 0.421 | -0.0887 | 0.0443 | 0.181 | 0.0645 | -0.816 | -0.211 (inactive) | 0.53 | 0.0176 | -0.526 | -0.956 (inactive) | -0.351 (inactive) | -1.61 (inactive) | -0.569 | 0.49 (inactive) | -0.0409 | 0.224 | 0.0798 | -0.14
3 | CCOC(=O)[C@H](Cc1ccccc1)NC(=O)CCC1CC(OC(=O)NCCc2ccc(F)cc2)CC2(CCCC(COC(=O)NCc3ccccc3)O2)O1 (stereo not given in full) | -0.434 | -0.0986 | -0.0887 | 0.854 | 0.679 | 0.331 | 0.903 | 0.292 (inactive) | 0.0791 | -0.0994 | 1.56 | -0.522 (inactive) | 0.653 (inactive) | 0.6 (inactive) | 0.999 | 0.413 (inactive) | -0.0965 | 0.644 | 1.04 | -0.0146
4 | CCOC(=O)[C@H](CC(C)C)NC(=O)CCC1CC(OC(=O)NCc2ccc3c(c2)OCO3)CC2(CCCC(COC(=O)NCC(c3ccccc3)c3ccccc3)O2)O1 (stereo not given in full) | -0.354 | -0.168 | -0.0692 | 0.229 | 0.129 | 0.49 | 1.17 | 2.69 (inactive) | 0.344 | -0.0994 | 0.915 | 0.417 (inactive) | 0.707 (inactive) | 0.34 (inactive) | 1.6 | 0.344 (inactive) | -0.145 | 0.617 | 0.79 | -0.0177
5 | COc1cccc([C@H]2Oc3ccc(OC)cc3C(=NO[C@@H]3O[C@H](COC(C)=O)[C@@H](OC(C)=O)[C@H](OC(C)=O)[C@H]3OC(C)=O)[C@@H]2O)c1 | -0.533 | 0.974 | -0.116 | 0.326 | 0.842 | -0.62 | -0.782 | 1.59 (inactive) | 0.198 | 0.0972 | 0.102 | -1.07 (inactive) | 1.14 (inactive) | -0.239 (inactive) | -0.0867 | 0.373 (inactive) | -0.119 | 0.35 | 0.615 | 0.0009
6 | CO[C@H]1COC(=O)CC=C[C@H](C)[C@@H](OC)COC(=O)[C@H](C)COC(=O)CC=C[C@@H]1C | -0.687 | 1.34 | -0.223 | -0.562 | -0.407 | -0.785 | -0.142 | -0.387 (inactive) | -0.176 | 0.0722 | 0.765 | 0.395 (inactive) | -0.425 (inactive) | 0.567 (inactive) | -0.344 | 0.683 (inactive) | -0.268 | 1.76 | -0.292 | -0.0439
7 | COC(=O)[C@@H]1CC[C@H](C)[C@@H](c2ccc(C)cc2)N1C(=O)c1ccc(C=NOCC[C@@H]2C=C[C@H](OC(C)=O)[C@@H](COC(C)=O)O2)cc1 | -0.381 | 0.333 | -0.11 | 0.332 | 0.7 | 0.102 | 0.61 | 0.579 (inactive) | 0.0627 | 0.0505 | 0.903 | 1.09 (inactive) | 1.58 (inactive) | 1.81 (inactive) | 0.105 | 0.411 (inactive) | -0.0736 | 0.647 | 0.792 | -0.0397
8 | C=CC[C@@H]1C=C[C@H](ON=C[C@@H](C)[C@H](OCc2ccccc2)C(C)C)[C@@H](CO)O1 | -0.227 | -0.14 | 0.342 | -0.433 | -1.1 | -0.241 | -0.255 | 0.715 (inactive) | -0.0578 | -0.0618 | 0.261 | -1.46 (inactive) | -3.98 (inactive) | -0.515 (inactive) | 0.602 | 0.15 (inactive) | -0.228 | -0.244 | -0.0585 | -0.146
9 | COC(=O)CC=C[C@@H](C)[C@@H](C=NOC[C@H]1O[C@H](c2ccccc2)C=C[C@@H]1Oc1ccc(OC)cc1)NS(=O)(=O)c1ccc(C)cc1 | 0.577 | -0.564 | -0.127 | -1.06 | -0.766 | -0.754 | -1.29 | -0.461 (inactive) | -0.0763 | -0.0645 | -1.27 | 0.0204 (inactive) | 0.321 (inactive) | -0.382 (inactive) | -0.744 | -0.513 (inactive) | -0.0785 | -0.882 | -0.939 | -0.195

— PubChem BioAssay
